The source of these data is PubChem BioAssay (NCI).

Among the test systems are NCI-H23 lung; NCI-H226 lung; NCI-H322M lung; HOP-62 NSCLC; NCI-H460 lung; HOP-92 NSCLC; NCI-H522 lung; A549/ATCC NSCLC; 786-0 renal; COLO 205 colon; DU-145 prostate; K-562 leukemia; MALME-3M melanoma; MDA-MB-231 breast; RXF 393 renal; SF-268 CNS; SF-295 CNS; SF-539 CNS; UACC-257 melanoma; M14 melanoma.
Holding throughout (test): NCI-60 one-dose screen, 48 h (100 = growth as untreated, 0 = no growth, -100 = all killed)
Holding throughout (details): 10 µM unless noted

The structures appear in SMILES notation. About 83,000 compounds went through this panel and 20% of them were active in at least one assay; those are over-represented in the sample as a whole.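 Cell lines were cultured in 96-well plates, exposed to a single compound concentration, and assessed for percent growth 48 hours later.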 A number with no mark means an inactive call. Calls of active or inactive are those of the source. How the source made its calls: active means growth percent below 10; inactive means the rest.

Take `O=c1[nH]c2ccccc2cc1-c1nc2ccc(Cl)cc2[nH]1`: the growth in the test on NCI-H23 lung is 53.5%; with NCI-H226 lung it was 55.2%; in the test on NCI-H322M lung, 50.3%; in the test with HOP-62 NSCLC, 67.2%; in the test with NCI-H460 lung, 18%; in the test with HOP-92 NSCLC, 7.43% (active). Besides, the growth was 38.2% with NCI-H522 lung; 40.1% in the test on A549/ATCC NSCLC; 52.8% in the test on 786-0 renal; 52.2% in the test on COLO 205 colon; 38.2% in the test on DU-145 prostate; 13.7% in the test on K-562 leukemia. Also, the growth was 61.7% in the test on MALME-3M melanoma; 44.9% in the test with MDA-MB-231 breast; 63% in the test on RXF 393 renal; 50.7% in the test with SF-268 CNS; -7.79% (active) in the test with SF-295 CNS; 49% in the test on SF-539 CNS. In addition, the growth was 91.5% in the test on UACC-257 melanoma and 40.8% in the test with M14 melanoma.

Take `CC[C@H](Nc1ncnc2nc[nH]c12)c1nc2cccc(CC(=O)c3ccc(C(=O)NO)cc3)c2c(=O)n1-c1ccccc1`: the growth was 94.1% with NCI-H23 lung; 84.9% in the test with NCI-H226 lung; 90.4% in the test on NCI-H322M lung; 83.2% with HOP-62 NSCLC; 89.9% in the test with NCI-H460 lung; 72.6% in the test on HOP-92 NSCLC. The growth in the test with NCI-H522 lung was 51.4%; with A549/ATCC NSCLC, 88.4%; with 786-0 renal, 98.9%; in the test with COLO 205 colon, 95.4%; in the test on DU-145 prostate it was 101%; in the test with K-562 leukemia, 85.9%. Besides, the growth is 56.2% in the test with MALME-3M melanoma; 99.9% in the test on MDA-MB-231 breast; 83.5% in the test on RXF 393 renal; 83% in the test with SF-268 CNS; 97.9% in the test on SF-295 CNS; 78.5% with SF-539 CNS. Moreover, the values for the growth in the test on UACC-257 melanoma and in the test with M14 melanoma were 53.5% and 92.5%, respectively.

Take `NC(=O)C(O)(c1ccccc1)c1ccccc1`: the growth in the test on NCI-H23 lung was 101%; with NCI-H226 lung, 99.2%; in the test with NCI-H322M lung, 105%; in the test on HOP-62 NSCLC, 91.6%; in the test with NCI-H460 lung it was 104%; in the test on HOP-92 NSCLC, 83.2%. The growth in the test on NCI-H522 lung was 84.2%; with A549/ATCC NSCLC, 91%; in the test on 786-0 renal, 102%; with COLO 205 colon it was 115%; in the test on DU-145 prostate it was 105%; in the test on K-562 leukemia, 99.6%. The growth is 113% with MALME-3M melanoma; 108% with MDA-MB-231 breast; 123% with RXF 393 renal; 110% with SF-268 CNS; 99.7% with SF-295 CNS; 103% in the test on SF-539 CNS. Moreover, the growth with UACC-257 melanoma was 91.8%; with M14 melanoma, 97.1%.

As for `Cc1ccc(C(=O)O)o1`, the growth is 100% with NCI-H23 lung; 104% with NCI-H226 lung; 105% in the test on NCI-H322M lung; 109% in the test on HOP-62 NSCLC; 108% with NCI-H460 lung; 89.9% in the test on HOP-92 NSCLC. The growth in the test on NCI-H522 lung is 87%; with A549/ATCC NSCLC, 93.1%; in the test with 786-0 renal, 97.1%; with COLO 205 colon it was 107%; in the test on DU-145 prostate, 107%; in the test with K-562 leukemia, 103%. Also, the growth is 104% in the test on MALME-3M melanoma; 111% in the test with MDA-MB-231 breast; 118% with RXF 393 renal; 98.1% with SF-268 CNS; 99.8% in the test on SF-295 CNS; 99.5% in the test with SF-539 CNS. For the same compound, the growth was 103% in the test on UACC-257 melanoma and 101% in the test on M14 melanoma.

For the compound `COc1ccc(C(=O)c2cc(OC)c(OC)c(OC)c2)cc1OC(=O)C(Cl)(Cl)Cl`, the growth is 26.9% in the test on NCI-H23 lung; 95.4% in the test with NCI-H226 lung; 38.4% in the test with NCI-H322M lung; 17.3% in the test on HOP-62 NSCLC; 5.08% (active) in the test with NCI-H460 lung; 50.3% with HOP-92 NSCLC. In addition, the growth was -13.3% (active) with NCI-H522 lung; 19% with A549/ATCC NSCLC; 20.9% with 786-0 renal; 13% in the test on COLO 205 colon; 7.06% (active) in the test on DU-145 prostate; 7.85% (active) with K-562 leukemia. Moreover, the growth was 74.8% in the test with MALME-3M melanoma; 28.7% in the test on MDA-MB-231 breast; 29.9% in the test on RXF 393 renal; 34.7% in the test on SF-268 CNS; 8.77% (active) in the test with SF-295 CNS; -7.13% (active) in the test on SF-539 CNS. Further, the figures for the growth with UACC-257 melanoma and in the test with M14 melanoma were 56% and -4.45% (active), respectively.

As for `OCCNc1nc(NCCO)nc(Nc2ccc(C3=NN(c4ccc(Cl)cc4)C(c4ccc(Cl)cc4)C3)cc2)n1` (stereo not given), the growth is 70.4% in the test on NCI-H23 lung; 104% in the test with NCI-H226 lung; 50.7% in the test with NCI-H322M lung; 47.2% in the test on HOP-62 NSCLC; 36.2% with NCI-H460 lung; 81.9% in the test with HOP-92 NSCLC. Moreover, the growth in the test with NCI-H522 lung was 63.9%; in the test on A549/ATCC NSCLC it was 50.9%; in the test with 786-0 renal, 16.7%; with COLO 205 colon, 65.5%; in the test with DU-145 prostate it was 51.9%; with K-562 leukemia it was 13.3%. Also, the growth is 70.1% in the test on MALME-3M melanoma; 63.7% in the test on MDA-MB-231 breast; -26.1% (active) with RXF 393 renal; 53% with SF-268 CNS; 12.2% with SF-295 CNS; 36.6% in the test on SF-539 CNS. The growth was 72.9% in the test with UACC-257 melanoma and 63.9% with M14 melanoma.

Consider `Nc1ccccc1NC(=O)c1ccc(CSc2nc(N3CCOCC3)c3cccn3n2)cc1`, for which the growth with NCI-H23 lung was 22.5%; in the test with NCI-H226 lung, 6.52% (active); in the test with NCI-H322M lung it was 22%; in the test on HOP-62 NSCLC, 15.5%; in the test on NCI-H460 lung it was 15.3%; in the test on HOP-92 NSCLC, -6.72% (active). For the same compound, the growth in the test on NCI-H522 lung is -50.3% (active); in the test on A549/ATCC NSCLC, 11.8%; in the test on 786-0 renal, 17.3%; in the test on COLO 205 colon, -29% (active); in the test on DU-145 prostate, 9.93% (active); in the test on K-562 leukemia it was 5.46% (active). The growth in the test with MALME-3M melanoma was 30.9%; with MDA-MB-231 breast, 18.8%; in the test with RXF 393 renal, -6.46% (active); in the test with SF-268 CNS, 4.84% (active); in the test with SF-295 CNS it was 2.8% (active); in the test on SF-539 CNS, 15.2%. The growth was -3.3% (active) in the test on UACC-257 melanoma and 5.11% (active) with M14 melanoma.
